The record followed here is ChEMBL document CHEMBL1961873, “Compounds: GSK PKIS; Assays: Nanosyn kinase panel” (2012).

Molecules are shown by their SMILES.

The term inhibition denotes the drop in the measured response relative to a control, in per cent.

Test [1] addresses Tyrosine-protein kinase Fer (Homo sapiens) (UniProt P16591). The conditions noted are these: at 1 µM.
Test [2] concerns the target Tyrosine-protein kinase Fes/Fps (Homo sapiens) (UniProt P07332). The conditions noted are these: at 0.1 µM.
For test [3] the target is unchanged. Conditions: at 1 µM.
The target in test [4] is Fibroblast growth factor receptor 1 (Homo sapiens) (UniProt P11362). The conditions noted are these: at 0.1 µM.
The target is the same in test [5]. Conditions: at 1 µM.
Test [6] has as its target Fibroblast growth factor receptor 2 (Homo sapiens) (UniProt P21802). Conditions: at 0.1 µM.
For test [7] the target is unchanged. Conditions: at 1 µM.
Test [8] addresses Fibroblast growth factor receptor 3 (Homo sapiens) (UniProt P22607). The conditions noted are these: at 0.1 µM.
The target is the same in test [9]. The conditions noted are these: at 1 µM.
The target of test [10] is Fibroblast growth factor receptor 4 (Homo sapiens) (UniProt P22455). The conditions noted are these: at 0.1 µM.
The target is the same in test [11]. Conditions: at 1 µM.
Test [12] concerns the target Tyrosine-protein kinase Fgr (Homo sapiens) (UniProt P09769). Conditions: at 0.1 µM.
Test [13] shares this target. The conditions noted are these: at 1 µM.
Test [14] deals with Vascular endothelial growth factor receptor 1 (Homo sapiens) (UniProt P17948). Conditions: at 0.1 µM.
For test [15] the target is unchanged. The conditions noted are these: at 1 µM.
For test [16], the target named is Receptor-type tyrosine-protein kinase FLT3 (Homo sapiens) (UniProt P36888). Conditions: at 0.1 µM.
Test [17] has the same target. Conditions: at 1 µM.
Test [18] relates to T1, Receptor-type tyrosine-protein kinase FLT3 (Homo sapiens), P36888 [D835Y].
T1 sequence (whole entry): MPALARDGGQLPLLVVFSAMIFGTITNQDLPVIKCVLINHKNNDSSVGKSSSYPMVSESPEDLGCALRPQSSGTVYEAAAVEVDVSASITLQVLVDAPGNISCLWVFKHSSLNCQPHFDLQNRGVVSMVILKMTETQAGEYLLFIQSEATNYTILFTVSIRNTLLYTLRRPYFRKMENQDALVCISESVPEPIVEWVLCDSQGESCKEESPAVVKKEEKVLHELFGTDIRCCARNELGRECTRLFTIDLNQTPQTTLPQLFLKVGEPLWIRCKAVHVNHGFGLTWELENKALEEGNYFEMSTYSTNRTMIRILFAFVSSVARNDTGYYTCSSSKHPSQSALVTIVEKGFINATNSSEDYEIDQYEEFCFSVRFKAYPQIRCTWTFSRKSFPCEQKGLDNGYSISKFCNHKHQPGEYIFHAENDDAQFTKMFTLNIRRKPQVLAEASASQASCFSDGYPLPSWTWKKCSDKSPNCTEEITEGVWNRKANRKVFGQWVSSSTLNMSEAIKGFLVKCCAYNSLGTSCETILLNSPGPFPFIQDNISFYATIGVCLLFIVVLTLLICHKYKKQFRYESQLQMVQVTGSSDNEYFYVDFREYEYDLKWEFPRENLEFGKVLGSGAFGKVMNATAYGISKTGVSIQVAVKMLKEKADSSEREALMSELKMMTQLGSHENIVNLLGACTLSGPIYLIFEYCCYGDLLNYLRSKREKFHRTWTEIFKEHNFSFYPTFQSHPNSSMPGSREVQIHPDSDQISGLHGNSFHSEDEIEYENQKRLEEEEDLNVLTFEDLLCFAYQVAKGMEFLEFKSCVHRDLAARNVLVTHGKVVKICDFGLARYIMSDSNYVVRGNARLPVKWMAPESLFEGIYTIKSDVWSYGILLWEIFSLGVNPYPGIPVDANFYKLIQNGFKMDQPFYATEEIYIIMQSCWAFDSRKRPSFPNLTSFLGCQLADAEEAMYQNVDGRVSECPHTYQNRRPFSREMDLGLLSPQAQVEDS
The conditions noted are these: at 0.1 µM.

In test [19] the target is Non-receptor tyrosine-protein kinase TYK2 (Homo sapiens) (UniProt P29597). Conditions: at 1 µM.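 Also: values are mean percent inhibition of TYK2 kinase.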
Test [20] deals with T2, Tyrosine-protein kinase receptor TYRO3 (Homo sapiens) (UniProt Q06418).
T2 sequence (whole entry): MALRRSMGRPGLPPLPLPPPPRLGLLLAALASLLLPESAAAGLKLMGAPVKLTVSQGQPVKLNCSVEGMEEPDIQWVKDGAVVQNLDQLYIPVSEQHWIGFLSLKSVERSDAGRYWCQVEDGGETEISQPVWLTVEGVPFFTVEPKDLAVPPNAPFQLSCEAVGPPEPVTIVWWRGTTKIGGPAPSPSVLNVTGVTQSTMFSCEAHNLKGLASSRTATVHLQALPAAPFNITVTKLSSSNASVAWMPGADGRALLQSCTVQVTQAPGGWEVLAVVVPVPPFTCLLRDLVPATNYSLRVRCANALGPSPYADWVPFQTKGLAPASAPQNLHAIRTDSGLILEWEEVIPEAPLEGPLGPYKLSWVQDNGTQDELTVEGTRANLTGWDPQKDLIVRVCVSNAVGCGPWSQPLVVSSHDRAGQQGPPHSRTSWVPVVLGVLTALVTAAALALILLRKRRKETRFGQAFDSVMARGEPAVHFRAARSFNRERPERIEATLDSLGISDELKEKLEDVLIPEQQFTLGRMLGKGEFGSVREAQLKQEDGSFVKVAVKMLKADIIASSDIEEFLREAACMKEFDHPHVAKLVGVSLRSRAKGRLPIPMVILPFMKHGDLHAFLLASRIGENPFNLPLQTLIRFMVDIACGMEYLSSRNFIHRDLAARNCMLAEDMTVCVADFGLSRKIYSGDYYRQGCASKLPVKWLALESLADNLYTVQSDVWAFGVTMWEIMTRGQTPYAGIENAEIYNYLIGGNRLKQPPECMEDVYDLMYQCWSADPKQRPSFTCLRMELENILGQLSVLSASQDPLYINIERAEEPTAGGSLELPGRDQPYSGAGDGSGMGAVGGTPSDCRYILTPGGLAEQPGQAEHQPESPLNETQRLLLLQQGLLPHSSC
Conditions: at 0.1 µM.

Sequence of Fibroblast growth factor receptor 4 (Homo sapiens) (P22455 22-802 limits assumed): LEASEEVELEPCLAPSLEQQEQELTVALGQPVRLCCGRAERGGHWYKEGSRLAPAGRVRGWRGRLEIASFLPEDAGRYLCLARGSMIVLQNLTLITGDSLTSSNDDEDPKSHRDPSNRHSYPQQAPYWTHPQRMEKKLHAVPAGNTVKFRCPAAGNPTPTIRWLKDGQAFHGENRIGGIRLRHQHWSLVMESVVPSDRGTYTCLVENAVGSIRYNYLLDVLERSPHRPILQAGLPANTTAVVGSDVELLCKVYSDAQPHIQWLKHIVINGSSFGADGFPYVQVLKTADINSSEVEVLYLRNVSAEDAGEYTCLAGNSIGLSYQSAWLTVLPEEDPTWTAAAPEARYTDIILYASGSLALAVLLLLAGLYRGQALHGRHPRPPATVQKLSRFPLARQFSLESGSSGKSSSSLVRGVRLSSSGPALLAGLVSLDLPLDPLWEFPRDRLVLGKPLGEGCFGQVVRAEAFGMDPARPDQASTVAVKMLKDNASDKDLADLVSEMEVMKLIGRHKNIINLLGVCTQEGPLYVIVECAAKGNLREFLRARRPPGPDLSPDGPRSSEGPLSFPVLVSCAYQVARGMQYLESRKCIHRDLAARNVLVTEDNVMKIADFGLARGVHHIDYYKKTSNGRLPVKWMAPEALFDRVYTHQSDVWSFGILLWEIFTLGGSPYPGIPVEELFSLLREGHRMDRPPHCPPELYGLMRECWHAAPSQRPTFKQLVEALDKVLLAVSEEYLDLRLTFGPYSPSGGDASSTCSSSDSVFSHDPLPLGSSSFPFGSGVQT
Sequence of Fibroblast growth factor receptor 3 (Homo sapiens) (P22607 23-806 limits assumed): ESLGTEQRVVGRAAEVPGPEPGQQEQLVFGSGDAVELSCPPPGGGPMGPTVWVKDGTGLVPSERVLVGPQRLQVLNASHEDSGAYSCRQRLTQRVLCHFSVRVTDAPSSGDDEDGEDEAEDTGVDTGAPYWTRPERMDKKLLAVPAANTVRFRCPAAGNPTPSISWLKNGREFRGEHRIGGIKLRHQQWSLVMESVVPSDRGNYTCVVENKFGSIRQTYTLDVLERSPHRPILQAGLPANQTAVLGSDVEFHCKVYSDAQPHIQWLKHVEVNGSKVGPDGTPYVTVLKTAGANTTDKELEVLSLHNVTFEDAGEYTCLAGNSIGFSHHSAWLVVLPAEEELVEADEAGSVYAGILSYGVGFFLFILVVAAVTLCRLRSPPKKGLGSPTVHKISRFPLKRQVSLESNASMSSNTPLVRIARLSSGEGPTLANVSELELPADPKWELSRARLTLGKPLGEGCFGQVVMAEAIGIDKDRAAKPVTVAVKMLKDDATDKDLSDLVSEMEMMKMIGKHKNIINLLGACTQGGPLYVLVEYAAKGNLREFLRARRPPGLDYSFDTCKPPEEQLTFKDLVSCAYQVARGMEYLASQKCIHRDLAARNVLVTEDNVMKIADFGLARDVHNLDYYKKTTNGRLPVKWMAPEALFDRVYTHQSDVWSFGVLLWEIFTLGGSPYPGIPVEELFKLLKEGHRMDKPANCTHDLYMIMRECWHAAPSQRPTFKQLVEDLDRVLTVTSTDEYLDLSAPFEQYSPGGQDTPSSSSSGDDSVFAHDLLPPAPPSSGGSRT
Sequence of Tyrosine-protein kinase Fes/Fps (Homo sapiens) (P07332 whole entry): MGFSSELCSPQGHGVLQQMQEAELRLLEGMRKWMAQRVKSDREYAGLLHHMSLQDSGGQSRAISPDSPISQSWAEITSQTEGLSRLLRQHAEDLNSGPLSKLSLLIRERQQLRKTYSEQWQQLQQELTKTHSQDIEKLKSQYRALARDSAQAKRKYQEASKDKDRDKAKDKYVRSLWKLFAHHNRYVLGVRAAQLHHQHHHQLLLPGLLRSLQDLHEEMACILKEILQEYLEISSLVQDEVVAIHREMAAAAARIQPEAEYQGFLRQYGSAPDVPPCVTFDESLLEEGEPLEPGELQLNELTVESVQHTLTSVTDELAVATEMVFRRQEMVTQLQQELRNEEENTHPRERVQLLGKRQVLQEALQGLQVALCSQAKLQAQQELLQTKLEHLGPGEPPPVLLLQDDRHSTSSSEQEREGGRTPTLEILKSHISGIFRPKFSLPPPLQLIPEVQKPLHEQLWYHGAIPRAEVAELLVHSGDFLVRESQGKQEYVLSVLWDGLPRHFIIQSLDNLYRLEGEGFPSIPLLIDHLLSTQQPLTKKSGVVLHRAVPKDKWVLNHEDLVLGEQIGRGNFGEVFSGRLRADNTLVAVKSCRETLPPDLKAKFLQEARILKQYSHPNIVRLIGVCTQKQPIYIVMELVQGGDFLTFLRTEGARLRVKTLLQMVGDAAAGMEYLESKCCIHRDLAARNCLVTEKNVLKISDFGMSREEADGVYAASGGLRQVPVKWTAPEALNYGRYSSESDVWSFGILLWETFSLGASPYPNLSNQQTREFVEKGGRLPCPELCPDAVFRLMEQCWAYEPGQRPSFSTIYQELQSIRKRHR
Sequence of Vascular endothelial growth factor receptor 1 (Homo sapiens) (P17948 whole entry): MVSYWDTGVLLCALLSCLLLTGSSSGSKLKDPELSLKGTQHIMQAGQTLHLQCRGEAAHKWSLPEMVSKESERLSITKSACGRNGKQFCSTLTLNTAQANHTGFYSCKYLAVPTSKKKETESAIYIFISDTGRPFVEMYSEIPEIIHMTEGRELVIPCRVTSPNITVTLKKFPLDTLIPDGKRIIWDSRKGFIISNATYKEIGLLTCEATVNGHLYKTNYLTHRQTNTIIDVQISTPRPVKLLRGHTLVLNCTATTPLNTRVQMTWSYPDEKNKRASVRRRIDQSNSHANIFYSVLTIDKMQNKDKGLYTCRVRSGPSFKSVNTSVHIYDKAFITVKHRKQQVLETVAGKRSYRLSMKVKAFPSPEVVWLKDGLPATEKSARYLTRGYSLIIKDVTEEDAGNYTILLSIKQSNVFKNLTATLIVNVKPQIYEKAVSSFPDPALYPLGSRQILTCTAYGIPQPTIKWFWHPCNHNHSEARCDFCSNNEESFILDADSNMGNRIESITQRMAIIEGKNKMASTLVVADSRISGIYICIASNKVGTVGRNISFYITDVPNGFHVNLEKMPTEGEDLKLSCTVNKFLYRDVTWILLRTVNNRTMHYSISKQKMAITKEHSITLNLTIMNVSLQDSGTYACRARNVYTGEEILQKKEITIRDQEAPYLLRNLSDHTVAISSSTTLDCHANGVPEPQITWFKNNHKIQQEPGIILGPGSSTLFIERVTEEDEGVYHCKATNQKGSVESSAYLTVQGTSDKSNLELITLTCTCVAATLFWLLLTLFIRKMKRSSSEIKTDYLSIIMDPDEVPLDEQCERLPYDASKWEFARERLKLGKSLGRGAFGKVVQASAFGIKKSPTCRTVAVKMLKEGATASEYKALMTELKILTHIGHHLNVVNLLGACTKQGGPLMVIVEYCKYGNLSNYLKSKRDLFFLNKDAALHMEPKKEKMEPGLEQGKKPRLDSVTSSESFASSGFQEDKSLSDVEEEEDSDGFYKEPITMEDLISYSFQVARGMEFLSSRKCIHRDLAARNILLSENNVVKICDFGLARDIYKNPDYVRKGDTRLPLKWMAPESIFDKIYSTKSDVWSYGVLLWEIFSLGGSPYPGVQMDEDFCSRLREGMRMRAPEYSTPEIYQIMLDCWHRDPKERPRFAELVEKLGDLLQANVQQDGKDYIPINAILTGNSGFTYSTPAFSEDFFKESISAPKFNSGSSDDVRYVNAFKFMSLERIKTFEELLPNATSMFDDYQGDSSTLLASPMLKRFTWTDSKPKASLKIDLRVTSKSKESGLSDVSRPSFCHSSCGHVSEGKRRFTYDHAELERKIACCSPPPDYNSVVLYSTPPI
Sequence of Fibroblast growth factor receptor 2 (Homo sapiens) (P21802 22-821 limits assumed): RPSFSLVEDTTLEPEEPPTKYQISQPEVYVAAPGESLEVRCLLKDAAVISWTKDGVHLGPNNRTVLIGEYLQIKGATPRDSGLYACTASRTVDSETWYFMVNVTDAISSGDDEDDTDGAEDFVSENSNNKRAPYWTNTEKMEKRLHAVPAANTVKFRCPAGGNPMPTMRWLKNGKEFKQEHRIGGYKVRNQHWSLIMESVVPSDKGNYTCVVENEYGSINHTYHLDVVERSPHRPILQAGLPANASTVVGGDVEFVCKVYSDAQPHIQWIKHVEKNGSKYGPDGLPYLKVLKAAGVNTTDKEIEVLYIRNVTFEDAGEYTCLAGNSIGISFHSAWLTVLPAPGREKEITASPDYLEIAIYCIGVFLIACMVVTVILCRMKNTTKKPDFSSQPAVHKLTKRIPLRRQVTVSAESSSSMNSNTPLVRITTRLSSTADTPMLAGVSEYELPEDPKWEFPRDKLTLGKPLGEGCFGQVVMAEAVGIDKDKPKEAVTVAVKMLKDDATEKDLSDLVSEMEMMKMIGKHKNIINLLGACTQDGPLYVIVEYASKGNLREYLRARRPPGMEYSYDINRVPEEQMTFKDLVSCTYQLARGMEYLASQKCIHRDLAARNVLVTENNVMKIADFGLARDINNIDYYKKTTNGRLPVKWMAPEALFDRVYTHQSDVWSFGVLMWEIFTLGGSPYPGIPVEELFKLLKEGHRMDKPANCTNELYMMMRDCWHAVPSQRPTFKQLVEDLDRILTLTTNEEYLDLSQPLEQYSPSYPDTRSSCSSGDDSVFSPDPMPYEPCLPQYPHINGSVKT
Sequence of Tyrosine-protein kinase Fgr (Homo sapiens) (P09769 2-529 limits assumed): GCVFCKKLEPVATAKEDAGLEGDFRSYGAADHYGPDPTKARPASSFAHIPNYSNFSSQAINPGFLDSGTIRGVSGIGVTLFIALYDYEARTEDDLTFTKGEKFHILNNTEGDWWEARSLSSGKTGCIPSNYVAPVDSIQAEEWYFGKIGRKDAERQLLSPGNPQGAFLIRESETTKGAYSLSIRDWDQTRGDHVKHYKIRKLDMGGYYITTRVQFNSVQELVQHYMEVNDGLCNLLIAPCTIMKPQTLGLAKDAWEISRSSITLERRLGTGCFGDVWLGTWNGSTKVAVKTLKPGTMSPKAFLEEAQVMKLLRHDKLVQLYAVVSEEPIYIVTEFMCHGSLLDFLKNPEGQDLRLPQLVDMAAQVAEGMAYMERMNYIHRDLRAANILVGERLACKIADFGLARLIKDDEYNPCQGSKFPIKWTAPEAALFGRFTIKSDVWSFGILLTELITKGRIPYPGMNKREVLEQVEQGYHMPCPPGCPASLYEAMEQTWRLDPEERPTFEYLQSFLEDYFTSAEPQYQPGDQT

Turning to `N#Cc1cccc(Nc2nccc(-c3cnn4ncccc34)n2)c1`, the inhibition in test [1] is 48.9%; in [2], 7.07%; in test [3], 34.3%; in test [4], 4.73%; in [5], 8.94%; in [6], 7.31%. Besides, the inhibition in test [7] is 23.4%; in test [8] it was 9.72%; in [9], 17.2%; in test [10], -0.11%; in test [11] it was 5.22%; in test [12] it was 11.1%. The inhibition is 41.7% in [13]; 8.37% in [14]; 28.3% in test [15]; 18.5% in test [16]; 68% in test [17]; 7.57% in [18]. Moreover, the values for the inhibition in [19] and in test [20] were 11% and 7.97%, respectively.
Regarding `Cc1ccc2c(c1)/C(=N/Nc1ccc(S(N)(=O)=O)cc1)C(=O)N2`, the inhibition was 0.29% in test [1]; -0.01% in test [2]; 0.85% in [3]; 0.1% in test [4]; 4.71% in test [5]; 2.39% in test [6]. Moreover, the inhibition in test [7] is 27.2%; in test [8], 4.04%; in test [9], 26.5%; in test [10] it was -1.85%; in test [11], -0.45%; in test [12] it was -0.72%. The inhibition in [13] is 9.99%; in test [14], 0.83%; in [15] it was 7.86%; in test [16] it was 13.6%; in [17] it was 61.7%; in test [18], -0.36%. Further, the inhibition is 1.67% in test [19] and -0.02% in test [20].
In the case of `CN(C)CCCn1c(-c2nonc2N)nc2cnccc21`, the inhibition is 3.54% in [1]; 2.93% in test [2]; 2.95% in test [3]; 3.21% in test [4]; 3.42% in [5]; 2.86% in test [6]. For the same compound, the inhibition is 6.36% in test [7]; 6.01% in test [8]; 3.96% in [9]; -1.87% in [10]; 1.11% in test [11]; 1.37% in [12]. The inhibition in test [13] was 2.22%; in test [14], 1.09%; in test [15], 2.77%; in test [16], 2.53%; in [17], 1.85%; in test [18], -5.34%. The inhibition in test [19] was -2.04%; in test [20], 1.74%.
Consider `CC(C)c1ccc2c(c1)NC(=O)/C2=N/Nc1ccc(S(N)(=O)=O)cc1`, for which the inhibition in test [1] is 1%; in test [2], 0.91%; in test [3] it was -0.14%; in test [4], 3.46%; in test [5] it was -0.01%; in test [6], 0.48%. The inhibition in [7] was 5.04%; in [8], 1.14%; in [9], 3.91%; in test [10], 2.58%; in test [11] it was -0.36%; in [12], 2.93%. The inhibition in test [13] is 15.5%; in [14], 1.02%; in test [15], 2.87%; in test [16], 4.65%; in test [17] it was 43.7%; in test [18], -2.45%. The inhibition was 1.48% in [19] and -0.25% in test [20].
With `OCc1ccc(-c2nc(-c3ccccn3)c(-c3ccc4c(c3)OCO4)[nH]2)cc1`, the inhibition in test [1] was found to be 5.49%; in test [2] it was 3.6%; in test [3] it was 4.6%; in [4] it was 5.91%; in [5] it was 5.71%; in [6] it was 5.49%. The inhibition in test [7] is 10.1%; in test [8] it was 6.26%; in test [9], 7.28%; in [10], 0.04%; in [11], 4.36%; in [12], 3.43%. The inhibition in test [13] was 8.26%; in test [14] it was 0.94%; in [15], 2.09%; in test [16], 3.25%; in test [17] it was 5.93%; in test [18], 0.22%. Further, the inhibition in test [19] is -3.23%; in [20], 3.25%.
`NS(=O)(=O)c1cccc(Nc2cc(-c3ccc(F)cc3)n[nH]2)c1`: the inhibition was determined as 6.71% in [1]; 2.34% in test [2]; 2.7% in [3]; 0.46% in test [4]; 3.62% in test [5]; 0.78% in [6]. The inhibition was 9.22% in test [7]; 8.19% in test [8]; 8.88% in test [9]; 0.98% in test [10]; 2.4% in [11]; 6.05% in [12]. In addition, the inhibition was 14.4% in test [13]; 2.62% in test [14]; 15.9% in [15]; 16.3% in [16]; 67.1% in [17]; -2.62% in [18]. Besides, the inhibition in [19] was -1.33%; in test [20], 4.42%.
